Results from ChEMBL document CHEMBL3988442, “University of Dundee, Small-Polar-MMV Screening Library” (2021).

Legend:
[1] = target: T1, Aspartate--tRNA(Asp/Asn) ligase (Mycobacterium tuberculosis (strain ATCC 25618 / H37Rv)) (UniProt P9WFW3); experiment: Assay for Asp RNA synthetase-1 from Mycobacterium tuberculosis; assay type: functional; parameters: scale not given: direction of the effect not stated beside the values; settings: 30 µM; also: in the data most compounds retested in dose-response had high values
T1 sequence (whole entry): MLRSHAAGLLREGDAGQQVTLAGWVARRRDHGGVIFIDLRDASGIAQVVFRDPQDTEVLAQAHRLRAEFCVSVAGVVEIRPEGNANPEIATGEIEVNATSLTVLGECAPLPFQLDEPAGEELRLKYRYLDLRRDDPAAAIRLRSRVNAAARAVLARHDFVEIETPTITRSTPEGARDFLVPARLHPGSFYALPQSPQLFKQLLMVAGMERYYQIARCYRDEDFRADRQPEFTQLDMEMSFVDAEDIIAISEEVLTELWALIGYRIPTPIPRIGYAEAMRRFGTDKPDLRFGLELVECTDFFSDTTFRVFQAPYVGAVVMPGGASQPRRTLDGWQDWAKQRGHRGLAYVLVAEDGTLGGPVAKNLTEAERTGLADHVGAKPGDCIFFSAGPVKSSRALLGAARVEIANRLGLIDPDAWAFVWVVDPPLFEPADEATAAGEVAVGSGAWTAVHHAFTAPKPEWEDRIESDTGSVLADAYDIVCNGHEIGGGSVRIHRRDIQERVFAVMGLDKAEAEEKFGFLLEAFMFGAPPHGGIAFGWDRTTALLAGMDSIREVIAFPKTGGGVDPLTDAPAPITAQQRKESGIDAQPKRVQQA

[2] = target: Shiga toxin 2 (Escherichia coli O157:H7) (UniProt P09385+P09386); experiment: E. coli 0.157:H7 Shiga Toxin SOP - stx2 screening assay; assay type: functional; parameters: scale not given: direction of the effect not stated beside the values; settings: 30 µM

SMILES | Percent Effect [1] | Percent Effect [2]
c1cnc(NCc2cncc3c2CCN(Cc2cccs2)C3)nc1 | 3.81% | -9.08%
Cc1noc(C2CCN(C(=O)CN(C)c3ccc(Cl)cn3)CC2)n1 | -1.59% | -21.6%
Cn1nc(C2CCCN(C(=O)Cc3ccsc3)C2)c2nccnc21 (stereo not drawn) | -0.402% | 7.06%
Cc1nc(CN2CCCn3c(nc(Cn4ccnc4)cc3=O)C2)cs1 | 0.435% | -3.23%
CN(Cc1cnn(-c2ccccc2)n1)CC1CCCN1c1cccnn1 (stereo not drawn) | 1.85% | 16%
Cc1ccccc1C(=O)Nc1cnn(CC(=O)NC2CCCC2)c1 | 2.07% | -6.1%
CC(=O)N1CCN(C(=O)CCCc2nc(C(C)C)no2)CC1 | 5.17% | -7.36%
Cc1cnn(CCNCc2nc(Cc3ccccc3)no2)c1 | -1.23% | 25%
CCc1n[nH]c(C2CN(C(=O)c3nc(C)n4ccccc34)CCO2)n1 (stereo not drawn) | 2.55% | -2.71%
O=C(Nc1cnccn1)[C@@H]1COC[C@H]2CN(C3CCCC3)C[C@H]21 | -5.7% | 18%
O=C(NCc1cccs1)C1CN(C(=O)c2cccs2)CC12CCOCC2 (stereo not drawn) | 6.61% | 5.39%
Cc1cc(C)cc(-c2cccc(CC3(C(=O)O)CCOCC3)c2)c1 | 2.93% | -30%
N#Cc1cccnc1N1CCC2(CCCN(C3CCOCC3)C2=O)C1 (stereo not drawn) | -3.99% | -16.3%
O=C(NCCc1cccs1)[C@H]1CO[C@H]2CCNC[C@H]2C1 | 2.09% | 2.12%
CCc1ncncc1C(=O)NCCN1CCC(C)CC1 | -3.79% | 5.13%
O=C1NCC[C@]12CN(Cc1ccoc1)C[C@H]2c1ccccc1 | 1.06% | -14.1%
COc1ccc(C2Nc3ccccc3C3=NCCCN32)cc1OC (stereo not drawn) | 3.81% | -2.36%
COc1cccc(CNC(=O)C(c2cccc(F)c2)N2CCOCC2)c1 (stereo not drawn) | 1.86% | -6.55%
CCOC(=O)c1c(NC(=O)CN2CCN(C(C)=O)CC2)sc2c1CCC2 | -3.95% | 16.4%
